Screens: PubChem BioAssay, National Center for Advancing Translational Sciences (NCATS)
WRN helicase inh-1: WRN helicase (human) inhibition; Q14191; WRN helicase unwinding, fluorescent forked duplex, kinetic; Potency, µM (doses to about 114 µM), without a hit: top-dose activity change, negative = inhibition, hits mostly inhibitors; actives 0.46% (n = 360,000); further: on the % scale 0 is the no-effect control and ±100 the full control effect; nearly all actives have a fitted effect of over 55% in size
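Primary qHTS, 1536-well format. 20 nM WRN + compound, 15 min RT; start with 100 nM forked fluorophore/quencher duplex, 2 mM ATP (final); kinetic read ex 525/em 598 nm.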
FEN1 inhibitor: human FEN1 inhibition; AID 588795; Recombinant FEN1 flap cleavage, fluorescence, 15 min; Potency, µM (doses to about 114 µM), for the others: at the top dose activity change, negative = inhibition, most hits filed as inhibitors; actives 0.35% (n = 390,000); further: on the % scale 0 is the no-effect control and ±100 the full control effect; nearly all actives have a fitted effect of over 65% in size
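Compounds are tested as a concentration series against 10 nM FEN1; after a 15 min room-temperature preincubation, 50 nM substrate starts cleavage, with plate reads at 0 and 15 min. Normalized responses are fitted by a Hill equation.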
POLK inh: blocks human DNA polymerase kappa activity; purified Pol kappa, fluorescent DNA synthesis assay, 10 min; Potency, µM (highest dose often 107 µM), for the others: at the highest dose activity, negative = inhibition, actives largely listed as inhibitors; AID 588579; actives 0.53% (n = 400,000); further: on the % scale 0 is the no-effect control and ±100 the full control effect
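Inhibition of 10 nM Pol kappa is measured by a fluorescent read-out at 0 and 10 min following addition of 50 nM substrate (final), with a 15-min room-temperature compound preincubation.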
Pol eta inh: DNA polymerase eta (human) inhibition; Q9Y253; recombinant Pol eta, fluorescent DNA replication assay; Potency, µM (highest dose often 114 µM), without a hit: top-dose activity change, negative = inhibition, usual class: inhibitors; actives 1.2% (n = 390,000); AID 588591; further: on the % scale 0 is the no-effect control and ±100 the full control effect
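Pol eta at 10 nM preincubated with compounds 15 min at room temperature; reaction started with fluorescent substrate (50 nM final) and read kinetically at 0 and 10 min.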
Pol beta inh: DNA polymerase beta (human) inhibition; P06746; Pol beta primer extension/strand displacement, fluorescence kinetic; Potency, µM (doses to about 114 µM), for the others: at the top dose activity change, negative = inhibition, usual class: inhibitors; actives 1.3% (n = 340,000); AID 485314; further: on the % scale 0 is the no-effect control and ±100 the full control effect
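Preincubation: enzyme (10 nM) with compound, 15 min, RT. Reaction: substrate added to 50 nM final. Reads: 0 and 10 min. Analysis: normalized, Hill fit.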
Pol iota inh: DNA polymerase iota (human) inhibition | AID 588590 | Pol iota fluorescent replication assay, 10 min | Q9UNA4 | Potency, µM (highest dose often 115 µM), inactives show at the top dose activity, negative = inhibition, usual class: inhibitors | actives 1% (n = 390,000)
Target sequence (Q9UNA4 whole entry, looked up): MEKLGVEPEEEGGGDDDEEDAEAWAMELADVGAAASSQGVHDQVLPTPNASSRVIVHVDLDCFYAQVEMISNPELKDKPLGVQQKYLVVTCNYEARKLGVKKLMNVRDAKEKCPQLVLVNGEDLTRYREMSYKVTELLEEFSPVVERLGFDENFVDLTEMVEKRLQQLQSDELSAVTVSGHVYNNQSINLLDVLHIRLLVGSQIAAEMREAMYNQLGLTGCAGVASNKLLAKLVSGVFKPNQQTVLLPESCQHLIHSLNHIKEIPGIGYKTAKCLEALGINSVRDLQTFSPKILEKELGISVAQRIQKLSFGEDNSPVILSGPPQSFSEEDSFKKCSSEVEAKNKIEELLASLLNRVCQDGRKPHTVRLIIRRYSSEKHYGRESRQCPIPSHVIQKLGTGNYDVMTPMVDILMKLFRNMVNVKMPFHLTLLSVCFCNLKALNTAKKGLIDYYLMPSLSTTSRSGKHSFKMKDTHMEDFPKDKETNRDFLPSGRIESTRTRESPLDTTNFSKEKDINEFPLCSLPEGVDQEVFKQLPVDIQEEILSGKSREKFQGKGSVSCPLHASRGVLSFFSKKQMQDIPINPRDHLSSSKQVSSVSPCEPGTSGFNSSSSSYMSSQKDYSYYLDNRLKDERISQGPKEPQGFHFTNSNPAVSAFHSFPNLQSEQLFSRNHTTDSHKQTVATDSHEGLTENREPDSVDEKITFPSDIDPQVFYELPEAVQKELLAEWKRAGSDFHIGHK
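Pol iota at 10 nM preincubated 15 min with compounds at room temperature; reaction started with fluorescent substrate, 50 nM final. Fluorescence read kinetically at 0 and 10 min; buffer-only wells as negative control.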
WRN helicase inh-2: confirmation of human WRN helicase inhibitors; actives 63% (n = 610); shares compounds with WRN helicase inh-1; Potency, µM (doses to about 57.1 µM), for inactives: at the top dose activity, negative = inhibition, actives largely listed as inhibitors; WRN helicase DNA unwinding, fluorescence kinetic; further: nearly all actives have a fitted effect of over 65% in size
TO displacement: binds DNA, flagged in WRN inhibitor counterscreen. shares compounds with WRN helicase inh-1. thiazole orange DNA binding displacement, fluorescence. Potency, µM (doses to about 57.1 µM), for inactives: top-dose activity change, negative = inhibition, usual class: inhibitors. actives 10% (n = 610). AID 720499;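 further: drop in dye fluorescence marks compound binding to DNA; on the % scale 0 is the no-effect control and ±100 the full control effect; nearly all actives have a fitted effect of over 60% in size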
BLM counter: BLM helicase inhibition, WRN selectivity check | Potency, µM (doses to about 57.1 µM), without a hit: at the highest dose activity change, negative = inhibition, hits mostly inhibitors | Recombinant BLM helicase DNA unwinding, red fluorescence | actives 60% (n = 610) | shares compounds with WRN helicase inh-1; further: nearly all actives have a fitted effect of over 60% in size
Active calls of the source: *; ? = inconclusive; / = no result given; [ ] = remark or other dose. Hits are enriched below; roughly 2.4% of the tested compounds scored in any of these assays. The call rests on the fitted dose curve; in most records, active means well fitted curve in the direction sought with a large enough effect; inconclusive means small, poorly fitted or top-dose-only effect, or another doubt; inactive means no such curve, though single readings can be large; an effect the other way counts as inactive or inconclusive. Potency means the concentration at half of the fitted maximal effect.

SMILES | WRN helicase inh-1 | FEN1 inhibitor | POLK inh | Pol eta inh | Pol beta inh | Pol iota inh | WRN helicase inh-2 | TO displacement | BLM counter
COc1ccc(/C=C2\C(=O)ON=C2c2ccccc2)cc1 | 32µM* | -10% | -5% | 10% | -2% | ? | -23% | -4% | -25%
Cn1c(SCCOc2ccccc2)nnc1-c1ccc(NC(=O)CCc2ccccc2)cc1 | / | 2% | 4% | / | / | 30% | / | / | /
C=CS(=O)(=O)c1sc(Cl)c(N2CCOCC2)c1[N+](=O)[O-] | 32µM* | -8% | -31% | ? | -29% | ? | 14µM* | -25% | 3.4µM*
N=C(N)c1ccc(N=Nc2c(O)ccc3c2[nH]c2ccccc23)cc1 | 11µM* | 28µM* | 79µM* | 40µM* | / | -10% | 8.6µM* | 24µM* | 19µM*
O=C(COc1ccccc1C(=O)Nc1cccc([N+](=O)[O-])c1)Nc1ccc(Br)cc1 | / | 7% | 6% | / | / | 11% | / | / | /
Oc1ccc(O)c(Cc2nc3ccccc3[nH]2)c1 | 89µM* | -21% | -19% | 2% | 0% | -10% | 22µM* | ? | 6.8µM*
CCN(CC)S(=O)(=O)c1ccc(C(=O)NCCSc2c(-c3ccc(OC)cc3)[nH]c3ccccc23)cc1 | / | 0% | -16% | -18% | -5% | 4% | / | / | /
N#Cc1ncc(Cc2ccccc2)nc1C#N | 1.7µM* | 8% | -13% | 40µM* | 7% | 33% | -10% | -7% | -19%
CSc1ccccc1NC(=O)COc1ccc(Cl)cc1Cl | ? | -2% | -8% | -28% | 17%[57.1 µM] | -2% | / | / | /
O=c1c(=O)n(Cc2ccc(Cl)cc2)ccn1Cc1ccc(F)cc1 | / | 14% | -19% | -7% | 2% | 0% | / | / | /
N#C/C(=C\c1ccc(O)c([N+](=O)[O-])c1)c1nc2ccccc2s1 | 32µM* | ? | -27% | 20µM* | 50µM* | ? | 24µM* | 22µM* | 24µM*
CCN(CC)c1ccc(N=C2C=CC(=O)C=C2NC(C)=O)cc1 | 18µM* | ? | ? | -5% | / | 45µM* | -13% | -11% | -23%
CCCN(C(=O)COc1cc(=O)n(CC)c2ccccc12)c1ccc(C(C)C)cc1 | / | -23% | -6% | -14% | 5% | -11% | / | / | /
O=C(O)C1(C(=O)O)CCC1 | 0% | -5% | -18% | -2% | / | -3% | / | / | /
COC(=O)c1cc2oc(C)cc2n1CC(=O)Nc1ccc(C(C)C)cc1 | / | -13% | -24% | -18% | 5% | 32% | / | / | /
Cc1ccc(C2C(C#N)=C(N)Oc3n[nH]c(-c4ccccc4)c32)o1 (stereo unspecified) | ? | -17% | -8% | ? | 21% | -13% | / | / | /
CCn1c(=O)n(-c2ccc(C)c(F)c2)c(=O)c2sc3ccccc3c21 | / | 6% | -9% | 1% | 8% | 3% | / | / | /
CN1CCN(C2=C(Cl)C(=O)c3ccccc3C2=O)CC1 | ? | ? | 1% | 3.5µM* | / | 6.3µM* | ? | -14% | 3.4µM*
O=c1c(-c2cccc(F)c2)nc2cncnc2n1C1CC1 | / | / | 6%[60.1 µM] | / | / | / | / | / | /
CCC1CCCCN1C(=O)c1ccc2c(c1)N(Cc1cccc(Cl)c1)C(=O)c1ccccc1S2(=O)=O (stereo unspecified) | / | -2% | -6%[60.1 µM] | 0% | 6% | -2% | / | / | /
COc1ccc([N+](=O)[O-])c(S(=O)(=O)c2ccc(Cl)cc2)n1 | 16µM* | -20% | 5% | -8% | -23% | ? | ? | -5% | -16%
O=C(NC1CCCC1)c1ccc(CSc2nc3cccnc3n2Cc2ccccc2F)cc1 | / | -10% | -9% | -9% | 15% | -4% | / | / | /
COc1cccc(/C=C2/C(=O)NN(c3ccc(Br)cc3)C2=O)c1O | 0.67µM* | -8% | -25% | 79µM* | ? | 29% | 17µM* | -23% | 6.8µM*
CCCc1cc(CN2CCOCC2)c(O)c(CN2CCOCC2)c1O | 18µM* | 1% | -15% | -13% | / | -14% | -13% | -3% | -25%
CCc1cc(=O)oc2cc(C)c(CN3CCCCC3)c(O)c12 | 25µM* | 50µM* | 18µM* | 14µM* | 8.9µM* | 7.9µM* | ? | -21% | ?
CCOC(=O)c1ccc(NC(=O)COc2cc3oc(=O)c(CC(C)O)c(C)c3cc2Cl)cc1 (stereo unspecified) | 0% | -8% | -15% | 1% | ? | ? | / | / | /
COc1cc(/C=N/Nc2nnc3c(n2)[nH]c2ccccc23)ccc1O | ? | -11% | -6% | ? | ? | 40µM* | ? | -14% | ?
COCCN(Cc1cc2cc(C)cc(C)c2nc1Cl)C(=O)Nc1ccccc1 | -9% | -19% | -9% | -14% | ? | 35% | / | / | /
O=C(Nc1ccc([N+](=O)[O-])cc1Cl)c1cc(Br)ccc1O | / | -5% | -3% | / | / | 8% | / | / | /
